# Screening data deposited in PubChem BioAssay by National Center for Advancing Translational Sciences (NCATS).
# In the library only some 2.8% were active in any assay of this set; here they are far more common.
# CtBP-E1A blk – blocks the CtBP interaction with E1A. hit rate 0.49% among 340,000. activity change, % (test concentration not listed). AlphaScreen GST-E1A/His-CtBP binding, 1536-well; stronger effect = lower value; in the data active = activity change below about -65%; inconclusive = mostly about -30% to -63%; also: % is scaled to controls: 0 for no effect and ±100 for the full control effect
#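 Steps: dispense buffer (Tris pH 8.0, NaCl 300 mM, TCEP 1 mM, BSA, Tween 20); add 5X protein mix (GST-E1A, His-CtBP, 125 nM each); pin 23 nL compound; 2 h at 37 °C, dark; add 5X beads (50 ug/mL); 1 h; read.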
# Six1-Eya2 inh – blocks human Six1 binding to Eya2 | Q15475+O00167 | AlphaScreen GST-Six1/His-Eya2 binding, biochemical; stronger effect = lower value | activity change, % (test concentration not listed) | hit rate 0.56% among 360,000 | AID 651725; in the data active = activity change below about -65%; inconclusive = mostly about -30% to -63%; also: % is scaled to controls: 0 for no effect and ±100 for the full control effect
# Target sequence (O00167 whole entry, looked up): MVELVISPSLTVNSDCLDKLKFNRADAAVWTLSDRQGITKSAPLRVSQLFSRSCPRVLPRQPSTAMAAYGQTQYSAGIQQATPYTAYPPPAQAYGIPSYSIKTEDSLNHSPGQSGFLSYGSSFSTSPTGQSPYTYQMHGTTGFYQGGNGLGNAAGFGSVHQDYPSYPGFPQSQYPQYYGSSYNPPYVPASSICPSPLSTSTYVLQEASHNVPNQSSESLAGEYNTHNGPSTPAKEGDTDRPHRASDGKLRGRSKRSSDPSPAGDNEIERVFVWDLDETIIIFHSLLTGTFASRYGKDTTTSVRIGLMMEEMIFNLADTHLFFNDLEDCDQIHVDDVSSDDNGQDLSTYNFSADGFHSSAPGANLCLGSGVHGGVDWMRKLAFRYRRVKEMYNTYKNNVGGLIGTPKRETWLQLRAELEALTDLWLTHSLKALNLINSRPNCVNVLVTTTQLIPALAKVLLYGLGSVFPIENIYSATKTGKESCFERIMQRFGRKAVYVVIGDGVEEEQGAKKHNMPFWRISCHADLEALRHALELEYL
# Target sequence (Q15475 whole entry, looked up): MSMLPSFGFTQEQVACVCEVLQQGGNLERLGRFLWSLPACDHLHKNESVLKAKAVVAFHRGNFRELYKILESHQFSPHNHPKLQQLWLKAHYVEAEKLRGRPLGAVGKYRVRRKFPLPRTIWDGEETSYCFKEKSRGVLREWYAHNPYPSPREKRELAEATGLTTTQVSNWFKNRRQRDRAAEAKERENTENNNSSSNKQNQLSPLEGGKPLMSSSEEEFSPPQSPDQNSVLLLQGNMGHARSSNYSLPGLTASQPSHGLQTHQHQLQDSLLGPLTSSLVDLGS
#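 AlphaScreen luminescence read after one hour at 37 °C in darkness. Pin-transferred compounds met GST-Six1 and His-Eya2 protein (5X stock 250 nM/500 nM) plus glutathione donor and Ni-chelate acceptor beads (5X, 50 ug/mL).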
# TGFb inhibitor – TGF-b pathway inhibition; AID 588855; Potency, µM (titrated, usually from 46.1 µM), for the others: at the top dose activity, negative = inhibition, usual class: inhibitors; hit rate 1.2% among 410,000; HepG2 CAGA-GFP TGF-b/SMAD3 reporter, GFP fluorescence, 18 h; TGF-beta stimulated, 500 pg/mL final; also: potency is read from the fitted curve at half-maximal effect; % is scaled to controls: 0 for no effect and ±100 for the full control effect; nearly all actives have a fitted effect of over 65% in size
#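 HEPG2 CAGA-GFP, 1000 cells/well; 2 h settle, 37 C; cpd via pin tool; TGF-b 500 pg/mL final; 18 h, 37 C; GFP imaging ex488/em500-530; %Activity normalised to -TGF-b and +DMSO controls; CRC fit, curve class.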
# ATXN2 expr inh – ATXN2 expression inhibition | Potency, µM (titrated, usually from 57 µM), inactives show top-dose activity change, negative = inhibition, usual class: inhibitors | hit rate 0.72% among 360,000 | HEK-293 ATXN2-luciferase reporter, luminescence, 24 h; also: potency is read from the fitted curve at half-maximal effect; % is scaled to controls: 0 for no effect and ±100 for the full control effect; nearly all actives have a fitted effect of over 55% in size
#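 qHTS (up to 57 uM final) was run with 24 h compound exposure of reporter cells at 37 °C. Each well was multiplexed: SteadyGlo luminescence measured ATXN2-luciferase expression after a fluorogenic Gly-Phe-AFC viability readout (25 uM final).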
# S2 tox – cell viability loss in ATXN counter-screen; S2 cells (HEK-293 line with an ATXN2-luciferase reporter) viability, CellTiter-Fluor protease fluorescence, 24 h; Potency, µM (titrated, usually from 56.7 µM), most hits filed as cytotoxic; hit rate 0.49% among 400,000; AID 651635; also: potency is read from the fitted curve at half-maximal effect; nearly all actives have a fitted effect of over 40% in size
# HepG2 viability – counter-screen for TGF-b inhibitors: cytotoxicity in HepG2 cells; HepG2 CAGA-GFP viability, ATP luminescence, 18 h; Potency, µM (highest dose often 46.1 µM), for inactives: top-dose activity change, negative = cytotoxicity, actives largely listed as cytotoxic; hit rate 0.76% among 410,000; also: potency is read from the fitted curve at half-maximal effect
#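 HepG2 CAGA-GFP cells (1000/well, DMEM with 1% FBS) received compound, then TGF-beta at 500 pg/mL final, and were incubated 18 hours at 37 degrees C. Viability was read by CellTiter-Glo luminescence. Media-only wells were set as complete cell-killing and DMSO as no toxicity.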
# * marks the source's active call; other numbers are inactive results; i = inactive; ? = inconclusive; · = not tested or not shown; ! = not confirmed by another sample. Unless noted, calls follow the shape of the dose curve; as a rule, active = well fitted curve in the direction sought with a large enough effect; inconclusive = small, poorly fitted or top-dose-only effect, or another doubt; inactive = no such curve, though single readings can be large; an effect the other way counts as inactive or inconclusive.
SMILES,CtBP-E1A blk,Six1-Eya2 inh,TGFb inhibitor,ATXN2 expr inh,S2 tox,HepG2 viability
O=C(O)c1ccc(NCc2cccnc2)cc1,-6.1,1.9,1.1%,7.7%,i,3.98µM*
Cc1ccc(Cc2c(C3CCCCC3)nc3ccc(C)cn23)cc1,-5.7,-4.9,?,15.8µM*,12.6µM*,-55.6%
Cc1ccccc1-c1nn[nH]n1,9.1,3.9,-4.8%,-1.9%,i,-0.8%
C[C@H](CO)N1C[C@H](C)[C@@H](CN(C)C(=O)Nc2ccccc2)Oc2c(NC(=O)Nc3ccc(C(F)(F)F)cc3)cccc2C1=O,-5.0,4.2,15.8µM*,?,·,-97.5%
COc1ccc2ccc3c(c2c1)N=C[C@]1(O3)N(C)c2ccccc2C1(C)C,-25.5,-29.7,?,-16.4%,i,6.31µM*
CN(C)c1ccc(CNCCC(Cc2ccccc2)c2ccco2)cc1 (configuration not stated),?,-65.5*,?,?,?,i
C[C@H](CO)N1C[C@H](C)[C@@H](CN(C)C(=O)Nc2ccc(C(F)(F)F)cc2)Oc2c(NC(=O)NC3CCCCC3)cccc2C1=O,0.7,-3.6,?,?,28.2µM*,-32.2%
c1ccc(-c2cn(C[C@H]3CC[C@@H]([C@@H]4CC[C@H](Cn5cc(-c6ccccn6)nn5)O4)O3)nn2)nc1,-81.2*,-87.4*,-24.5%,7.1%,i,4.9%
COc1cc(-c2cnc3c(NC=O)cc(-c4cccc(C(=O)NCCN(C)C)c4)cn23)cc(OC)c1OC,-16.0,-13.1,-0.3%,11.3%,?,-30.4%
Cc1[nH]nc2nc(SCC(=O)NCCC3=CCCCC3)n(-c3ccc(Br)cc3)c(=N)c12,·,-13.7,15.8µM*,·,?,-137.4%
Cc1nc2ccccc2n1CCc1nc2c3ccccc3nc(SCc3ccc(F)cc3)n2n1,·,·,1.9%,12.8%,i,18.0%
c1ccc(-c2ccccn2)nc1,-17.8,-17.2,0.4%,-6.2%,i,1.7%
COC(=O)C1=C(C)N(Cc2ccccc2)C(=S)N[C@H]1c1cccc(C(F)(F)F)c1,-19.2,-5.3,?,-30.5%,?,-2.0%
Cc1ccccc1CN1Cc2cccc3c2[C@H](C=CC3)CC1=O,·,·,?,·,·,-4.2%
CCN(CC1CCCN(CCc2cccc(F)c2)C1)C(=O)c1cc2ccccc2o1 (configuration not stated),-4.3,-8.6,-9.3%,-30.1%,?,-4.1%
CC(C)(C)n1ncc2c(=O)n(Cc3ccccc3Cl)cnc21,·,·,-9.2%,·,·,-3.7%
CN[C@@H](C)C(=O)N[C@H]1CCCC[C@H]2CC[C@@H](C(=O)N[C@@H](c3ccccc3)c3cn(CCCCc4ccc(CCCCn5cc([C@@H](NC(=O)[C@@H]6CC[C@@H]7CCCC[C@H](NC(=O)[C@H](C)NC)C(=O)N76)c6ccccc6)nn5)cc4)nn3)N2C1=O,·,·,·,-2.6%,·,·
Cc1cnc(-n2ncc(C(=O)NCCc3ccncc3)c2-c2cccs2)nc1-c1ccc(F)cc1,·,·,·,·,i,·
CC(C)c1nc(SCC(=O)Nc2ccc(C(=O)O)cc2)c2c3c(sc2n1)CCCC3,-15.9,-82.6*,-9.7%,-6.1%,i,-1.5%
CS(=O)(=O)Oc1ccc2c(NC(N)=O)c(C(=O)c3ccc(Cl)cc3Cl)oc2c1,·,·,·,118.8%,·,·
N=c1c2c(ncn1Cc1ccco1)Oc1ccc3ccccc3c1C2c1ccccc1 (configuration not stated),-7.1,-23.6,0.0%,22.4µM*,·,-2.3%
NC(=Nc1ccc(N)cc1)C(N)=Nc1ccc(N)cc1,?,-65.3*,-4.7%,-5.1%,i,9.2%
CC(C1SC(=S)NC1=O)C1SC(=S)NC1=O (configuration not stated),-72.8*,-83.3*,12.7%,·,i,0.0%
c1ccc(Nc2nc(N3CCCCC3)nc(N3CCNCC3)n2)cc1,-4.8,-6.8,-2.1%,?,i,11.2µM*
Cc1c(F)cc2c(=O)c(C(=O)O)cn3c2c1CCC3C (configuration not stated),·,·,·,9.9%,i,·
SMILES,CtBP-E1A blk,Six1-Eya2 inh,TGFb inhibitor,ATXN2 expr inh,S2 tox,HepG2 viability
CCOc1ccc(N=Nc2ccc(O)c3ncccc23)cc1,?,-13.2,0.0%,?,?,-15.9%
Cc1c(C#N)c(NC(=O)CCl)n(Cc2ccc(F)cc2)c1C,-5.0,2.4,17.8µM*,?,21.2µM*,11.2µM*
Cc1ccc(SCc2nc(-c3ccc(C(=O)NCC(C)c4ccccc4)cc3)oc2C)cc1 (configuration not stated),·,·,-2.4%,-14.2%,i,-31.6%
CC(C)(O)CC[C@@H](O)[C@](C)(O)[C@H]1CC[C@@]2(O)C3=CC(=O)[C@@H]4C[C@@H](O)[C@@H](O)C[C@]4(C)[C@@H]3CC[C@]12C,·,·,·,-12.5%,·,·
OC(c1cccc(Cl)c1)c1ncc(-c2ccc(Oc3ccccc3)cc2)[nH]1 (configuration not stated),-11.1,-14.4,17.8µM*,?,·,11.2µM*
Cc1ccccc1NC(=O)Cc1nc(COC(=O)c2ccc(S(C)(=O)=O)c([N+](=O)[O-])c2)cs1,·,-8.3,12.6µM*,·,?,-79.0%
Cc1nn2c(NCCN(C)C)c3c(nc2c1-c1ccccc1)CCCC3,-14.7,-12.9,11.2µM*,-3.2%,·,-68.0%
CC(C)(C)n1ncc2c(=O)n(Cc3cccc(OC(F)(F)F)c3)cnc21,·,·,?,·,·,-35.7%
COc1ccc(CN([C@H](CO)CC(C)C)S(=O)(=O)N(Cc2ccccc2)[C@H](CO)CC(C)C)cc1,3.8,-21.9,?,?,·,11.2µM*!
Cn1c(N)c(C(=O)CSc2ncn[nH]2)c(=O)n(C)c1=O,-18.9,-18.8,-8.8%,-9.2%,i,-25.5%
CCc1ccc(-c2nc3c(=O)n(C)c(=O)nc-3n(CC)n2)cc1,·,·,0.891µM*,·,·,1.26µM*
COc1cccc(C(Nc2ccccc2)c2ccc3ccc(C)nc3c2O)c1 (configuration not stated),-5.4,-25.5,·,·,·,·
Nc1nc(N)c2c(OCc3ccc(C(F)(F)F)cc3)cccc2n1,·,·,?,·,·,-58.5%
